Structures can show the parent of a compound that is named as a salt. Where two headings read alike, the source gives them in different places. Out of some 5,300 compounds screened, about 130 (2.5%) showed an effect of 50% or more. This is one part of a sample in which strong results are shown more often than they occur.
Tested on: M. mycetomatis strain mm55
Details: primary screen, metabolic activity vs growth control, 96 h, 2 µM, inhibitor

Q: With `COc1cccc2c1C(=O)c1c(O)c3c(c(O)c1C2=O)C[C@@](O)(C(C)=O)C[C@@H]3O[C@H]1C[C@H](N)[C@H](O)[C@H](C)O1` [ONC0001686, daunorubicin] as the compound, how does the “% viability” value read?
A: Its value is 72.25%.

Q: How did the “% viability” value turn out when `CC1(C)[C@@H](OC(=O)CCC(=O)O)CC[C@]2(C)[C@H]3C(=O)C=C4[C@@H]5C[C@@](C)(C(=O)O)CC[C@]5(C)CC[C@@]4(C)[C@]3(C)CC[C@@H]12` [ONC0000604, carbenoxolone sodium] was run?
A: Its value is 49.18%.

Q: `Nc1nonc1C(=NO)Nc1ccc(F)c(Cl)c1` [ONC0002386, ido5l] was tested. Which “% viability” value did it give?
A: Its value is 106.2%.

Q: `O=C1Nc2c(ccc(Cl)c2Cl)C1=NO` [ONC0002536, ns309] was tested. Which “% viability” value did it give?
A: Its value is 65.12%.

Q: Which “% viability” value does the source give for `NC[C@H]1O[C@H](O[C@H]2[C@H](O[C@@H]3O[C@H](CO)[C@@H](O)[C@H]3O)[C@@H](O)[C@H](N)C[C@@H]2N)[C@H](N)[C@@H](O)[C@@H]1O` [ONC0001104, ribostamycin sulfate] here?
A: Its value is 39.68%.

Q: `CC(C)(C)NC[C@@H](O)COc1cccc2c1CCCC2=O` [ONC0002849, levobunolol] was tested. Which “% viability” value did it give?
A: The value was 116.9%.

Q: How did the “% viability” value turn out when `COC(=O)CC1CC(c2ccc(O)cc2)=NO1` (stereo not shown) [ONC0001839, iso1] was run?
A: Its value is 78.97%.

Q: `CCn1c(=O)n([C@H]2CCCN(c3nccc(-c4cc5ccccc5o4)n3)C2)c2ccccc21` [ONC0001458, tcf2] was tested. Which “% viability” value did it give?
A: Its value is 58.53%.

Q: For `CC1=CC(=C(c2ccc(N)cc2)c2ccc(N)cc2)C=CC1=N` [ONC0002809, basic fuchsin], which “% viability” value is on record?
A: The value was 79.53%.

Q: For `Cc1ccc2c(c1CCC(=O)O)CC[C@@H](NS(=O)(=O)c1ccc(Cl)cc1)C2` [ONC0001303, terutroban], which “% viability” value is on record?
A: The value was 45.19%.

Q: With `CC(=O)OC[C@H](N)C(=O)O.Cl` [ONC0000420, oacetyllserine hcl] as the compound, how does the “% viability” value read?
A: Its value is 77.43%.

Q: `CCCCN(CCCC)CCC(O)c1cc2c(Cl)cc(Cl)cc2c2cc(C(F)(F)F)ccc12` (stereo not shown) [ONC0003518, halofantrinehcl] was tested. Which “% viability” value did it give?
A: The value was 46.17%.

Q: Which “% viability” value does the source give for `Cc1cc(-c2ccc(/N=N/c3ccc4c(S(=O)(=O)O)cc(S(=O)(=O)O)c(N)c4c3O)c(C)c2)ccc1/N=N/c1ccc2c(S(=O)(=O)O)cc(S(=O)(=O)O)c(N)c2c1O` [ONC0003296, evans blue] here?
A: The value was 49.05%.

Q: `COc1ccc(Nc2nccc(NCCO)n2)cc1` [ONC0000720, cardiogenolc] was tested. Which “% viability” value did it give?
A: Its value is 79.31%.

Q: With `COC(=O)[C@@]12OC[C@]34[C@H]([C@@H](O)[C@@H]1O)[C@@]1(C)CC(=O)C(O)=C(C)[C@@H]1C[C@H]3OC(=O)[C@H](OC(=O)/C=C(\C)C(C)C)[C@@H]24` [ONC0001105, bruceantin] as the compound, how does the “% viability” value read?
A: Its value is 72.53%.

Q: For `O=C(O)/C=C/c1c[nH]cn1` [ONC0003737, cisurocanicacid], which “% viability” value is on record?
A: Its value is 146.4%.

Q: Which “% viability” value (Madurella mycetomatis metabolic activity at 2µM (%)) does the source give for `CCCCCCCCCCCCOS(=O)(=O)O` [ONC0002181, sodiumdodecylsulfate] here?
A: Its value is 96.71%.

Q: How did the “% viability” value turn out when `COc1cc2c(NC3CCN(C)CC3)nc(N3CCCN(C)CC3)nc2cc1OCCCN(C)C` [ONC0000276, unc0224] was run?
A: The value was 85.54%.

Q: Which “% viability” value does the source give for `CC(=O)OCC(=O)[C@@]12OC(C)(C)O[C@@H]1CC1C3C[C@H](F)C4=CC(=O)C=C[C@]4(C)[C@@]3(F)[C@@H](O)C[C@@]12C` (stereo partly shown) [ONC0000518, fluocinonide] here?
A: Its value is 69.32%.

Q: `CC[C@@]1(O)C(=O)OCc2c1cc1n(c2=O)Cc2c-1nc1cc(F)c(C)c3c1c2[C@@H](N)CC3.CS(=O)(=O)O` [ONC0003668, exatecan mesylate] was tested. Which “% viability” value did it give?
A: Its value is 59.4%.

Q: For `Cc1cccc(-c2[nH]c(C(C)(C)C)nc2-c2ccc3c(c2)OCO3)n1` [ONC0005219, sb505124], which “% viability” value is on record?
A: Its value is 129%.

Q: Which “% viability” value does the source give for `COCCn1c2c([n+](Cc3cnccn3)c1C)C(=O)c1ccccc1C2=O` [ONC0001046, ym155] here?
A: The value was 83.36%.

Q: `CNCCc1c[nH]cn1` [ONC0002580, nalphamethylhistaminedihydrochloride] was tested. Which “% viability” value did it give?
A: Its value is 77.02%.

Q: `NC[C@H]1O[C@H](O[C@H]2C(O[C@@H]3O[C@H](CO)[C@@H](O)[C@H]3O)[C@@H](O)[C@H](N)C[C@@H]2N)[C@H](N)[C@@H](O)[C@@H]1O` (stereo partly shown) [ONC0002301, ribostamycin sulfate] was tested. Which “% viability” value did it give?
A: Its value is 111.7%.

Q: `OC[C@H]1O[C@H](O[C@H]2[C@H](O)[C@@H](O)[C@H](O)O[C@@H]2CO)[C@H](O)[C@@H](O)[C@@H]1O` [ONC0000327, dmaltose] was tested. Which “% viability” value did it give?
A: Its value is 54.64%.

Q: For `O=C1NCN(c2ccccc2)C12CCN(CCCC(c1ccc(F)cc1)c1ccc(F)cc1)CC2` [ONC0003520, fluspirilene], which “% viability” value is on record?
A: The value was 48.06%.

Q: How did the “% viability” value turn out when `CC1=C(C(=O)O)N2C(=O)[C@@H](NC(=O)[C@H](N)C3=CCC=CC3)C2SC1` (stereo partly shown) [ONC0000708, cephradine] was run?
A: The value was 86.49%.

Q: Which “% viability” value does the source give for `C[C@H](N[C@@H](CCc1ccccc1)C(=O)O)C(=O)N1CCC[C@H]1C(=O)O` [ONC0003897, enalaprilat] here?
A: Its value is 70.49%.

Q: Which “% viability” value does the source give for `CO[C@H](C(=O)[C@@H](O)[C@@H](C)O)[C@@H]1Cc2cc3cc(O[C@H]4C[C@@H](O[C@H]5C[C@@H](O)[C@H](O)[C@@H](C)O5)[C@@H](O)[C@@H](C)O4)c(C)c(O)c3c(O)c2C(=O)[C@H]1O[C@H]1C[C@@H](O[C@H]2C[C@@H](O[C@H]3C[C@](C)(O)[C@H](O)[C@@H](C)O3)[C@H](O)[C@@H](C)O2)[C@H](O)[C@@H](C)O1` [ONC0003516, plicamycin mithramycin] here?
A: Its value is 50.92%.

Q: For `COc1ccc(NS(=O)(=O)c2sc3ccc(Cl)cc3c2C)cc1N1CCNCC1` [ONC0005236, sb 271046], which “% viability” value is on record?
A: The value was 123.6%.

Q: For `OC[C@H]1O[C@@H](O[C@@H]2[C@H](O)[C@@H](O)[C@H](O[C@H]3[C@H](O)[C@@H](O)C(O)O[C@@H]3CO)O[C@@H]2CO)[C@H](O)[C@@H](O)[C@H]1O` (stereo partly shown) [ONC0004130, 4galactosyllactose], which “% viability” value is on record?
A: Its value is 126.3%.

Reference: paper PMC12670160, “A drug-repurposing screen of FDA- and EMA-approved drugs identifies two NF-κB inhibitors active against eumycetoma” (Journal of Antimicrobial Chemotherapy, 2025)
